Source: PubChem BioAssay
aSyn UTR inh – 5' untranslated region of α-synuclein, MLPCN primary screen; alpha-synuclein 5'UTR reporter, inhibitor activity; inhibition, % (tested at 7.5 µM); 300,000 tested, 0.82% active; AID 1813; in the data active = inhibition above about 60%;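 note: H4 neuroglioblastoma cells stably carrying SNCA 5'UTR luciferase fusion; 0% = DMSO wells and 100% = positive control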
KLF5 inh – kruppel-like factor 5 inhibition. AID 1700. inhibition, % at 5 µM. DLD-1 KLF5 promoter-luciferase reporter, luminescence. 290,000 tested, 0.23% active;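 active = inhibition above a per-plate limit of that plate's mean compound inhibition plus 3 SD, cut at about 60% in these data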;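 note: 0% = DMSO wells and 100% = LY294002 at 200 µM; higher means less KLF5 promoter-driven luciferase light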
Ba/F3 V617F tox – loss of viability in JAK2V617F-driven Ba/F3 cells | Ba/F3 EpoR-JAK2V617F viability, ATP luminescence | inhibition, % at 5.6 µM | 220,000 tested, 1.1% active | AID 1446;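 active = inhibition above the campaign mean plus 3 SD over all tested compounds, cut at about 24% in these data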;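 note: cytokine-independent growth of Ba/F3 cells driven by EpoR plus mutant JAK2; 0% = DMSO-treated cells and 100% = JAK inhibitor I control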
BaF3 tox – reduces parental Ba/F3 cell viability, JAK2V617F counter-screen. CellTiter-Glo ATP luminescence. inhibition, % at 5.6 µM. 220,000 tested, 1.1% active. AID 1486;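 active = inhibition above a per-campaign cutoff, the mean inhibition of all tested compounds plus 3 SD, cut at about 27% in these data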;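 note: 0% = DMSO wells and 100% = JAK Inhibitor I control wells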
IEC-6 cytotox – IEC-6 cytotoxicity, counter-screen for KLF5 inhibitors. luminescence viability. inhibition, % at 5 µM. 290,000 tested, 0.78% active. AID 1825;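 note: 0% = plate median of test compound wells and 100% = cytotoxic reference compound wells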
APP transl inh – APP translation inhibition. 190,000 tested, 0.82% active. SH-SY5Y APP 5'UTR-luciferase reporter, luminescence. inhibition, % at 2 µM;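 active = inhibition above a set limit, derived from the sample mean plus 3 SD, cut at about 45% in these data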
IEC-6 tox confirm – confirmation of cytotoxic compounds in rat IEC-6 intestinal epithelial cells. shares compounds with IEC-6 cytotox. IEC-6 rat intestinal epithelial viability, luminescence. inhibition, % at 5 µM. 1,900 tested, 63% active. AID 1907;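 note: 0% = vehicle and 100% = reference cytotoxic drug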
Active calls of the source: *. A selection: hits, their analogues and other compounds. The true share with any hit is near 2.1%. Cut-off read from the data, not from the text of the source, unless noted: active = inhibition above about 22%; inactive = the rest.

O=C(Cc1ccc(-c2ccccc2)cc1)NCc1cccnc1 was read as aSyn UTR inh -48, KLF5 inh -1, Ba/F3 V617F tox 18, BaF3 tox 20, IEC-6 cytotox 25*, APP transl inh -40 and IEC-6 tox confirm 25*.
Screening Cc1ccc(CN2CCc3c(OCC(=O)Nc4cc(C)ccc4C)cccc3C2=O)cc1 returned aSyn UTR inh 0, KLF5 inh 0, Ba/F3 V617F tox -3, BaF3 tox 10, IEC-6 cytotox 5 and APP transl inh -8.
CCOC(=O)C1CCN(S(=O)(=O)c2cccc3nonc23)CC1 was read as aSyn UTR inh 15, KLF5 inh -9, Ba/F3 V617F tox 1, BaF3 tox 5, IEC-6 cytotox -2 and APP transl inh -7.
`Cc1ccc2cccc(NS(=O)(=O)c3ccccc3)c2n1` gave aSyn UTR inh 39, KLF5 inh -1, IEC-6 cytotox 99* and IEC-6 tox confirm 100*.
Screening COc1cc2c(cc1OC)C(C)N(C(=O)Nc1ccccc1)CC2 (stereo unspecified) returned aSyn UTR inh -32, KLF5 inh 60, IEC-6 cytotox 63* and IEC-6 tox confirm 50*.
Screening Cn1c(/C=C/c2ccccc2)nc2ccccc2c1=O returned aSyn UTR inh -137, KLF5 inh -102 and IEC-6 cytotox 3.
COCCNc1c2c(nc3c(-c4ccccc4)c(C)nn13)CCCC2 was read as aSyn UTR inh 37, KLF5 inh -11, Ba/F3 V617F tox 1, BaF3 tox 8, IEC-6 cytotox -2 and APP transl inh 11.
CC(Oc1ccc2ccccc2c1)C(=O)NNC(=O)Nc1ccccc1F (stereo unspecified) was read as aSyn UTR inh 6, KLF5 inh -38 and IEC-6 cytotox 3.
COc1cccc(NC(=O)CCC2CCN(C(=O)c3scnc3C)CC2)c1 was read as aSyn UTR inh 7, KLF5 inh -34 and IEC-6 cytotox -1.
For Cn1cnc(Sc2ncnc3nc[nH]c23)c1[N+](=O)[O-] the results were aSyn UTR inh 31, KLF5 inh -17, Ba/F3 V617F tox 59*, BaF3 tox 36*, IEC-6 cytotox 39* and IEC-6 tox confirm 36*.
CCCCCCCCCCCCCCCCn1cc[n+](C)c1 was read as aSyn UTR inh 141*, KLF5 inh 8, Ba/F3 V617F tox 98*, BaF3 tox 69*, IEC-6 cytotox 35*, APP transl inh 29 and IEC-6 tox confirm 32*.
`COC(=O)CN1C(=O)N/C(=C/c2ccccc2OC)C1=O` gave aSyn UTR inh 20, KLF5 inh -6, Ba/F3 V617F tox 0, BaF3 tox 1, IEC-6 cytotox 2 and APP transl inh 23.
Screening Cc1nc2ncccn2c1-c1csc(Nc2ccc(S(N)(=O)=O)cc2)n1 returned aSyn UTR inh 6, KLF5 inh -55 and IEC-6 cytotox -7.
Screening O=C(CSc1nc2ccccc2c(=O)[nH]1)Nc1ccccc1C(F)(F)F returned aSyn UTR inh 10, KLF5 inh -13, IEC-6 cytotox 29* and IEC-6 tox confirm 18.
Screening COc1cccc(OCc2cc(/C=N/Nc3ccc(C(=O)O)cc3)ccc2OC)c1 returned aSyn UTR inh -92, KLF5 inh 17, Ba/F3 V617F tox 9, BaF3 tox -3, IEC-6 cytotox 28* and IEC-6 tox confirm 55*.
Screening Cc1cc(=O)oc2cc(OCCc3ccccc3)ccc12 returned aSyn UTR inh -50, KLF5 inh -132, IEC-6 cytotox 44* and IEC-6 tox confirm 22*.
Screening CC(=O)c1c(-c2ccccc2)c2cc(Cl)ccc2n(C)c1=O returned aSyn UTR inh 28, KLF5 inh -2, IEC-6 cytotox 22* and IEC-6 tox confirm 7.
`CCCCOc1ccc(Br)cc1/C(C)=N/NC1=NCCN1` gave aSyn UTR inh 121*, KLF5 inh 32, Ba/F3 V617F tox 80*, BaF3 tox 75*, IEC-6 cytotox 83*, APP transl inh 96* and IEC-6 tox confirm 66*.
`COc1ccc(Cl)cc1NC(=O)Cn1nnc(C(=O)NCc2ccc3c(c2)OCO3)c1N` gave aSyn UTR inh 28, KLF5 inh -3 and IEC-6 cytotox 2.
CCC1CCCCN1S(=O)(=O)c1ccc(NC(=O)c2nc(S(C)(=O)=O)ncc2Cl)cc1 (stereo unspecified) was read as aSyn UTR inh 51, KLF5 inh 8, IEC-6 cytotox 94* and IEC-6 tox confirm 22.
